According to ChEMBL document CHEMBL4513152, “CO-ADD screening of Yantai University (China) compounds”:
Potency and affinity values are given separately.

Tests used:
Staphylococcus aureus = conditions: Concentration 32 ug.mL-1; ASSAY_TEST Inhibition of Bacterial Growth; detection method Absorption (OD600); MEDIA CAMHB; plate type 384well; NBS; CORNING #3640; time 18 hr
Escherichia coli = conditions: Concentration 32 ug.mL-1; ASSAY_TEST Inhibition of Bacterial Growth; detection method Absorption (OD600); MEDIA CAMHB; plate type 384well; NBS; CORNING #3640; time 18 hr

SMILES	Inhibition (Staphylococcus aureus)	Inhibition (Escherichia coli)
CC(=O)O[C@H]1C[C@@]2(C)C(C[C@@H](O)C3[C@@]4(C)CC[C@@H](OC(=O)c5ccccc5C(=O)Nc5cccc(N)c5)[C@@H](C)C4CC[C@@]32C)/C1=C(\CCC=C(C)C)C(=O)OCc1ccccc1 (stereo partly specified)	1.65%	-0.14%
CC(=O)O[C@H]1C[C@@]2(C)C(C[C@@H](O)C3[C@@]4(C)CC[C@@H](OC(=O)c5ccccc5C(=O)OCCc5ccc(OCCO[N+](=O)[O-])cc5)[C@@H](C)C4CC[C@@]32C)/C1=C(\CCC=C(C)C)C(=O)OCc1ccccc1 (stereo partly specified)	8.23%	0.28%
CC(=O)O[C@H]1C[C@@]2(C)C(C[C@@H](O)C3[C@@]4(C)CC[C@@H](OC(=O)C(N)CC(C)C)[C@@H](C)C4CC[C@@]32C)/C1=C(\CCC=C(C)C)C(=O)OCc1ccccc1 (stereo partly specified)	-0.87%	-4.43%
